From PubChem BioAssay (NCATS)
Inconclusive results are not listed. Active and inactive are the calls of the source. The call rests on the fitted dose curve; in most records, active means well fitted inhibition curve with a large enough effect; inconclusive means small, poorly fitted or top-dose-only effect; inactive means flat fitted curve, though single readings scatter. Where a SMILES comes first, the peptide text is derived from it. The star is where a group is joined. AFC = O=c1cc(C(F)(F)F)c2ccc(N*)cc2o1

Assays:
Assay in all cases: Cytotoxic Profiling of Annotated Libraries Using Quantitative High-Throughput Screening (AID 1296008); further: nearly all actives have a fitted effect of over 60% in size
Details in all cases: Five cell lines viability, CellTiter-Glo ATP luminescence, 48-72 h; max response: active compounds read low
CRL-7250 = system: CRL-7250
How it was run: (§1)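 Cells exposed to compounds for 48 or 72 hr at 37 degrees Celsius. Viability read as ATP-coupled luminescence with CellTiter-Glo after 10 min at room temperature.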

HEK293 = system: HEK293
How it was run: as §1

HaCat = system: HaCat
How it was run: as §1

KB-3-1 = system: KB-3-1
How it was run: as §1

NIH3T3 = system: NIH3T3
How it was run: as §1
On the % scale 0 is the no-effect control and ±100 the full control effect; potency means the concentration at half of the fitted maximal effect.

CC(=O)N[C@@H](Cc1c[nH]c2ccccc12)C(=O)N[C@@H](CCC(=O)O)C(=O)N[C@@H](Cc1cnc[nH]1)C(=O)N[C@@H](CC(=O)O)C(=O)Nc1ccc2c(C(F)(F)F)cc(=O)oc2c1 (Ac-WEHD-{AFC})
inactive: outcome (CRL-7250) | max response (HEK293) -1.72% | max response (HaCat) -11.3% | outcome (KB-3-1) | max response (NIH3T3) 0.286%

CCn1c(=O)c(-c2ccn[nH]2)cc2c(C)nc(N)nc21
active: Potency (CRL-7250) 2.31 µM | Potency (HEK293) 4.61 µM | Potency (HaCat) 2.59 µM | Potency (KB-3-1) 7.31 µM | Potency (NIH3T3) 1.84 µM

C=CC1(C)CC(OC(=O)/C(C)=C\COC(C)=O)C(C(=C)C(=O)O)C(O)C1C(=C)CO (stereo not given)
inactive: outcome (CRL-7250) | max response (HEK293) -0.348% | max response (HaCat) 3.73% | max response (KB-3-1) 8.05% | max response (NIH3T3) -3.05%

C=C1C(=O)O[C@@H]2/C=C(\C)C(=O)/C=C/[C@](C)(O)C[C@@H](OC(=O)C(C)C)[C@@H]12
active: Potency (CRL-7250) 4.04 µM | Potency (HEK293) 0.805 µM | Potency (HaCat) 2.02 µM | Potency (KB-3-1) 7.18 µM | Potency (NIH3T3) 2.55 µM

OCC(CO[C@@H]1O[C@H](CO)[C@@H](O)[C@H](O)[C@H]1O)c1ccc2c(c1)OCO2 (stereo not given in full)
inactive: max response (CRL-7250) 0.071% | max response (HEK293) -1.28% | max response (HaCat) 1.18% | max response (KB-3-1) -7.72% | max response (NIH3T3) -0.622%

CC(C)=CCC[C@](C)(O)[C@H]1CC[C@]2(C)[C@@H]1[C@H](O)CC1[C@@]3(C)CC[C@H](O)C(C)(C)C3[C@@H](O[C@@H]3O[C@H](CO)[C@@H](O)[C@H](O)[C@H]3O[C@@H]3OC[C@@H](O)[C@H](O)[C@H]3O)C[C@]12C (stereo not given in full)
inactive: max response (CRL-7250) -0.925% | max response (HEK293) 4.3% | max response (HaCat) -1.39% | outcome (KB-3-1) | max response (NIH3T3) 1.41%
